This is a sample that favours compounds with a hit; in the whole collection about 0.5% have one here.
Tat transport: E. coli Tat export inhibitors, primary screen, MC4100, TorA-mCherry reporter, fluorescence, single point. inhibition, % at 10 µM. actives 0.036% (n = 340,000);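 active = mean replicate inhibition at least 50% and at least half of replicates individually reaching 50%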;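 also: exported cargo escapes ClpAP degradation while cytoplasmic cargo is degraded and loses fluorescence; 0% = median of neutral control wells and 100% = median of NaSCN control wells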
AddAB inh: growth inhibition of E. coli expressing H. pylori AddAB, primary screen, AddAB inhibitor project, absorbance. inhibition, % at 11.9 µM. actives 0.29% (n = 330,000). AID 435030, 2010; in the data active = inhibition above about 12%;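 also: 0% = vehicle wells of infected cells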
phage Ecoli inh: growth loss of phage-infected E. coli, primary screen, RecBCD inhibitor project, absorbance, with phage, HTS | inhibition, % at 11.9 µM | actives 0.26% (n = 360,000); in the data active = inhibition above about 11%
E coli growth-1: E. coli growth inhibition, primary screen, OD600 | actives 0.21% (n = 330,000) | AID 1053175, 2014 | OD600 absorbance (concentration not given with the values) | Escherichia coli growth, 23 h; active compounds read low;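 active = OD600 absorbance below the run mean of sample wells minus 3.6 SD, in any replicate, cut at about 0.56 in these data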
E coli growth-2: E. coli V3065 growth inhibition, primary screen, counter-screen for AddAB inhibitor project, absorbance, OD600; 18 h; inhibition, % at 11.9 µM; actives 0.27% (n = 330,000); AID 449728, 2010;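 active = inhibition above the campaign's mean inhibition across all tested compounds plus 3 SD, cut at about 9.9% in these data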;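 also: uninfected addAB+ strain grown without phage in ampicillin broth; 0% = DMSO wells and 100% = ciprofloxacin 0.95 µg/ml wells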
AddAB confirm: growth loss of phage-infected E. coli expressing H. pylori AddAB, confirmation, AddAB inhibitor project, absorbance, E. coli V3065, T4 phage, triplicate; shares compounds with AddAB inh; OD; T4 phage with gene 2 nonsense mutations; inhibition, % at 11.9 µM; actives 64% (n = 880); AID 488942, 2010;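 active = mean inhibition above a set limit taken from the earlier primary screen, cut at about 13% in these data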;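 also: higher means less bacterial growth since AddAB block lets phage replicate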
RecBCD counter: growth loss of RecBCD+ E. coli with mutant T4 phage, counter-screen for AddAB inhibitor project, absorbance, V66 E. coli. shares compounds with AddAB inh. OD growth. inhibition, % at 11.9 µM. actives 73% (n = 880). AID 488955, 2010;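 active = mean inhibition above the mean of solvent-only control wells plus 3 SD, cut at about 4% in these data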;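 also: optical density read after an 18 h incubation at 37 °C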
bact viab count: bacterial viability inhibition counter-screen, confirmation, counter-screen for AddAB inhibitor project, absorbance. shares compounds with AddAB inh. absorbance (AddAB counterscreen). inhibition, % at 11.9 µM. actives 35% (n = 880). AID 488956, 2010; in the data active = inhibition above about 25%
Starred values were filed as active, the others as inactive.

Results for CCCCOc1ccc(C(=O)NNC(=S)NC(=O)CC)cc1 ?
Tat transport: 1.5; AddAB inh: -6.7; E coli growth-1: 0.557; E coli growth-2: -4.6

What do the screens show for `CC(C)C(=O)N1CCN(c2ccc(NC(=O)c3ccc([N+](=O)[O-])o3)cc2)CC1`?
Tat transport: -2.3; AddAB inh: 13.2*; phage Ecoli inh: 3.9; E coli growth-1: 0.695; E coli growth-2: 5.5; AddAB confirm: 28.5*; RecBCD counter: 3.3; bact viab count: 8.1

Results for Cc1c(OC(C)C(=O)NCC(O)c2ccccc2)ccc2c3c(c(=O)oc12)CCC3 (configuration not stated) ?
Tat transport: 2.4; AddAB inh: 33.9*; phage Ecoli inh: 0.9; E coli growth-1: 0.683; E coli growth-2: 28.2*; AddAB confirm: -5.8; RecBCD counter: -0.5; bact viab count: -2.6

What do the screens show for `N#Cc1ccc(NC(=O)NN2CCCCCC2)cc1`?
Tat transport: 11.8; phage Ecoli inh: 10.4; E coli growth-1: 0.528*

How did CN=c1c([N+](=O)[O-])nn(-c2ccc3c(c2)OCCO3)n1O do in these assays?
Tat transport: 0.9; AddAB inh: 21.2*; phage Ecoli inh: 6.3; E coli growth-1: 0.538; E coli growth-2: 19.4*; AddAB confirm: 30.9*; RecBCD counter: 9.9*; bact viab count: 30.7*

How did CCCCn1c(N)c(N(CCOC)C(=O)COc2ccc(C(C)=O)cc2)c(=O)[nH]c1=O do in these assays?
Tat transport: -6.6; AddAB inh: 2.1; phage Ecoli inh: -0.2; E coli growth-1: 0.638; E coli growth-2: -2.5

Results for COc1cc(C(=O)N/N=C/c2ccc(OC(=O)N3CCOCC3)cc2)cc(OC)c1OC ?
Tat transport: -2.8; AddAB inh: -1.6; phage Ecoli inh: 5.2; E coli growth-2: -1.7

How did CCOC(=O)c1cn(CC)c2cc(N3CCSCC3)c(F)cc2c1=O do in these assays?
Tat transport: 37.9; AddAB inh: 75.2*; phage Ecoli inh: 7.2; E coli growth-1: 0.465*; E coli growth-2: 82.7*; AddAB confirm: 97.0*; RecBCD counter: 0.8; bact viab count: 10.8

What do the screens show for `CCN1CCN(c2ccc(S(=O)(=O)N3CCCCC3)cc2NC(=O)c2ccc([N+](=O)[O-])o2)CC1`?
Tat transport: 14.7; AddAB inh: 4.4; phage Ecoli inh: 2.5; E coli growth-1: 0.628; E coli growth-2: -0.9

What do the screens show for `O=[N+]([O-])c1ccc(Cl)c2cccnc12`?
Tat transport: -2.5; AddAB inh: 2.3; phage Ecoli inh: 1.8; E coli growth-1: 0.634; E coli growth-2: 0.4

Results for COc1ccc(Cl)cc1CN1CCOCC1 ?
Tat transport: 6.1; AddAB inh: 3.0; phage Ecoli inh: -2.5; E coli growth-1: 0.662; E coli growth-2: -0.2

How did COc1ccc(-n2c(Cc3cccn3C)nnc2SCC(=O)Nc2nc(C)cs2)cc1 do in these assays?
Tat transport: 27.4; AddAB inh: 15.4*; phage Ecoli inh: 3.3; E coli growth-1: 0.729; E coli growth-2: 8.8; AddAB confirm: -1.1; RecBCD counter: -0.9; bact viab count: -2.4

What do the screens show for `Cc1nnc(SCC(=O)NCc2ccc3c(c2)OCO3)s1`?
Tat transport: -13.7; AddAB inh: 18.7*; phage Ecoli inh: 1.2; E coli growth-1: 0.684; E coli growth-2: 44.2*; AddAB confirm: -5.8; RecBCD counter: -0.2; bact viab count: -3.9

How did Cc1ccnc(NC(c2cccnc2)c2ccc3cccnc3c2O)c1 (configuration not stated) do in these assays?
Tat transport: inconclusive; AddAB inh: 12.2*; phage Ecoli inh: 14.8*; E coli growth-1: 0.648; E coli growth-2: 12.1*; AddAB confirm: 11.8; RecBCD counter: 12.4*; bact viab count: 5.2

How did CCC(Sc1nc2c(cnn2-c2ccc(Cl)cc2)c(=O)[nH]1)C(=O)OC (configuration not stated) do in these assays?
Tat transport: -11.7; AddAB inh: 96.7*; phage Ecoli inh: 1.5; E coli growth-1: 0.84; E coli growth-2: 43.1*; AddAB confirm: -0.4; RecBCD counter: 1.1; bact viab count: -0.1

Results for Clc1ccc2c(c1)c1cc(Cl)ccc1n2CN1CCOCC1 ?
Tat transport: 5.5; AddAB inh: 3.3; phage Ecoli inh: 1.1; E coli growth-1: 0.0885*; E coli growth-2: -1.7

How did Fc1cccc(NC(=S)NCc2ccccc2Cl)c1 do in these assays?
Tat transport: -3.6; AddAB inh: 19.0*; phage Ecoli inh: 9.4; E coli growth-1: 0.621; E coli growth-2: 10.7*; AddAB confirm: 32.6*; RecBCD counter: 25.8*; bact viab count: 33.5*

How did CC(=O)NC1CCCN(O)C(=O)/C=C(\C)CCOC(=O)C(NC(C)=O)CCCN(O)C(=O)/C=C(\C)CCOC(=O)C(NC(C)=O)CCCN(O)C(=O)/C=C(\C)CCOC1=O (configuration not stated) do in these assays?
AddAB inh: 21.3*; E coli growth-2: 16.2*; AddAB confirm: 14.0*; RecBCD counter: 15.4*; bact viab count: 6.2

How did Cc1ccc(Cn2c(C)c3cnn(CC(=O)NC4CCCC4)c(=O)c3c2C)cc1 do in these assays?
Tat transport: -8.5; AddAB inh: 98.9*; phage Ecoli inh: 3.0; E coli growth-1: 0.712; E coli growth-2: 86.5*; AddAB confirm: 3.1; RecBCD counter: 0.6; bact viab count: -2.0

What do the screens show for `COC(=O)c1sc2ccccc2c1C(=O)OC`?
Tat transport: -8.3; phage Ecoli inh: 2.0; E coli growth-1: 0.673

Results for Cc1nnsc1C(=O)NNc1ccc(Cl)cc1 ?
Tat transport: 2.7; AddAB inh: 0.4; phage Ecoli inh: 0.3; E coli growth-1: 0.672; E coli growth-2: -0.5

How did CN(C)CCCNC(=O)c1ccc(-c2cc(O)c3ncccc3c2)cc1 do in these assays?
Tat transport: 4.7; AddAB inh: 6.1; phage Ecoli inh: 3.2; E coli growth-1: 0.608; E coli growth-2: 5.8

What do the screens show for `O=C(NNc1ccccc1)c1ccccc1`?
Tat transport: 5.0; phage Ecoli inh: 4.3; E coli growth-1: 0.679

Screening data: PubChem BioAssay, several laboratories
